The values that follow come from PubChem BioAssay AID1224862 (National Center for Advancing Translational Sciences (NCATS), 2016).

The structures appear in SMILES notation. Results filed as inconclusive are left out. Unmarked numbers belong to inactive results. Activity calls are given as the source filed them. Calls follow the shape of the dose curve; as a rule, active = well fitted cell-killing curve with a large enough effect; inconclusive = small, poorly fitted or top-dose-only effect, or effect the other way; inactive = flat fitted curve, though single readings scatter.

This test in a line: Compound cytotoxicity measured by an ATP content assay as a counter-screen for lead compounds in human astrocytoma cell line (SNB-19). The following applies: SNB-19 astrocytoma viability, ATP luminescence; series mostly up to 46.1 µM; activity change, negative = cytotoxicity: at the top concentration. The method, then:
National Center for Advancing Translational Sciences [NCATS] Johns Hopkins University School of Medicine Florida State University Assay Overview: Many compounds can cause cytotoxicity at high compound concentrations. […] The compound cytotoxicity may also cause side effects or toxicity in human. Thus, the compound cytotoxicity needs to be measured in each cell type and each compound incubation time - same as these in the compound screening assay. The compound cytotoxicity can be measured by cell viability assays such as the ATP content assay. We use an ATP content assay kit for cell viability measurement. It measures ATP content (level) in human astrocytoma cell line (SNB-19) using a luminescence readout that is proportional to viable cell numbers. Decrease in the luminescence signal after the compound treatment indicates reduced cell viability and cell death caused by compound treatment.
Assay Protocol Summary: The medium for SNB-19 cells is composed of RPMI 1640 (ATCC, Cat.# 30-2001), 10% fetal bovine serum (FBS) (GE healthcare Life Sciences, Cat.# SH30071.03), and 1% Pen/Strep (Gibco, Cat.# 15140-122). The ATP content assay kit (PerkinElmer, Cat.# 6016731) was used to determine cell viability. The reagent was reconstituted and prepared as described by the manufacturer. Cells were seeded in 384- or 1536-well assay plates and cultured at 37 C with 5% CO2 for 16 to 20 hours. The typical cell seeding density in the 1536-well plate assay is 250 cells/well in 3ul medium for SNB-19 cells in tissue culture treated plates. Compounds were added to cells and incubated for a specific time such as 6, 24, or 72 hours before addition of the reagent mixture of the ATP content assay kit at 1:1 ratio. After incubation at room temperature for 10 minutes, the luminescence intensity in assay plates was measured using a ViewLux plate reader (PerkinElmer). […] The percentage inhibitions of the decreased cell viability by small molecules were then calculated that indicate compound cytotoxicity.
In the case of `COP(=S)(OC)SCN1C(=O)c2ccccc2C1=O`, the “activity change, negative = cytotoxicity” value was -11.2%.
On the same count and under the same terms, to `CC(O)CN1CCN(CC(=O)[O-])CCN(CC(=O)[O-])CCN(CC(=O)[O-])CC1.[Gd+3]` (centres undefined) belongs 7.64%; to `CC[n+]1c(-c2ccccc2)c2cc(N)ccc2c2ccc(N)cc21`, 1.41%; to `CC(C)[C@H]1C(=O)N[C@H](CO)Cc2c[nH]c3cccc(c23)N1C`, 1.43%.
On the same count and under the same terms, to `O=C1C=CC[C@@H]2[C@H]3CCCN4CCC[C@@H](CN12)[C@@H]34` belongs 23.5%; to `COc1cccc2c1C(=O)c1c(O)c3c(c(O)c1C2=O)C[C@@](O)(C(=O)CO)CC3OC1CC(N2CCOC(OC)C2)C(O)C(C)O1` (some centres undefined), 12.2%.
Take `Cc1ccc([N+](=O)[O-])[c]2c1[O][Hg]2`: the Potency is 5.48 µM (active).
Take `S=C(SSC(=S)N1CCCCC1)N1CCCCC1`: the “activity change, negative = cytotoxicity” value was -19.5%.
In the case of `CN1CC[C@@]2(C)c3cc(OC(=O)Nc4ccccc4)ccc3N(C)[C@@H]12`, the “activity change, negative = cytotoxicity” value was 6.03%.
The same measure, in the same setting: to `O=S(=O)(CC1CS1)c1ccc(Oc2ccccc2)cc1` (centres undefined) belongs -10.2%; to `CC(C)[N+](C)(CCC(C(N)=O)(c1ccccc1)c1ccccc1)C(C)C`, 13.4%.
Consider `CC(C)N[C@@H]1CCn2c(=O)[nH]c3cccc(c32)[C@@H]1O`, for which the “activity change, negative = cytotoxicity” value is -5.26%.
Same read-out and setting: to `Oc1ccc([C@H]2CNCc3c2ccc(O)c3O)cc1O` belongs 13.5%; to `O=C1CCC[C@@H]2[C@H]3CCCN4CCC[C@@H](CN12)[C@@H]34`, 13.7%.
